# From PubChem BioAssay
# Hsp90 inh: tumor Hsp90 inhibitors, primary screen, cell lysate, fluorescence polarization, NCI-N417 lysate; Heat shock protein HSP 90-alpha (Homo sapiens), P07900; Cy3B-geldanamycin FP displacement; inhibition, % at 30 µM; 0.35% of 64,000 active; AID 429, 2006;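 active means inhibition above 50%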;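 further: 0% = tracer plus lysate wells and 100% = tracer alone without lysate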
# SKBR3 24h inh: SK-BR-3 proliferation inhibitors, primary screen, cell-based, human, 24 h; viability, % at 10 µM; SK-BR-3 viability, CellTiter-Glo ATP luminescence; active compounds read low; AID 847, 2007; 0.47% of 41,000 active;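 active means viability at or below the median of all test compounds minus 3 SD, in both replicates if run twice, cut at about 45% in these data; inconclusive means duplicate replicates that disagree with each other; inactive means viability above that cutoff in every replicate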;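 further: 100% = median untreated cell wells and 0% = median positive control drug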
# DUSP1 inh: MKP-1 phosphatase inhibitors, primary screen, biochemical, in vitro; Dual specificity protein phosphatase 1 (Homo sapiens), P28562; recombinant MKP-1, OMFP hydrolysis fluorescence; inhibition, %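 (compounds tested at a single concentration somewhere between 10 and 100 µM)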; 0.15% of 65,000 active;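 active means inhibition above about 50%, limit read from the data; inconclusive means inhibition over screen mean plus 3 SD, below that limit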;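 further: 0% = DMSO max control wells and 100% = wells with enzyme stopped by NaOH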
# ROCK2 inh: inhibitors of human ROCK2 kinase, primary screen, biochemical, high-throughput, luminescence; 0.35% of 60,000 active; inhibition, % at 6 µM; Rho-associated protein kinase 2 (Homo sapiens), O75116; purified ROCK2, Kinase-Glo ATP depletion luminescence;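 active means inhibition above the screen-wide mean inhibition plus 3 SD, cut at about 18% in these data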;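 further: plate controls were DMSO wells for no effect and Y-27632 control wells after no-enzyme background subtraction for full effect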
# PKA kinase inh: inhibitors of human PKA kinase activity, primary screen, biochemical, ATP-depletion luminescence, Kemptide substrate; cAMP-dependent protein kinase catalytic subunit alpha (Homo sapiens), P17612; PKA Kemptide phosphorylation, Kinase-Glo ATP luminescence; inhibition, % at 6 µM; 0.1% of 65,000 active; AID 524, 2006;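 active means inhibition above the screen-wide mean inhibition plus 3 SD, cut at about 21% in these data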
# Cdc25B block: inhibitors of Cdc25B phosphatase catalytic domain, primary screen, biochemical, OMFP fluorescence; recombinant Cdc25B, OMFP fluorescence Ex485/Em525; inhibition, %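 (compounds tested at 10 µM final in the well)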; 0.1% of 65,000 active; AID 368, 2006; in the data active means inhibition above about 50%
# Starred values were filed as active, the others as inactive; i = inactive; ? = inconclusive; / = no result shown. Shown are actives, neighbours in structure and some others; about 0.99% of the full set was active somewhere.
SMILES,Hsp90 inh,SKBR3 24h inh,DUSP1 inh,ROCK2 inh,PKA kinase inh,Cdc25B block
Cc1ccc(Cl)cc1N1CCN(C(=O)c2cn(C)c(=O)c3c2c2ccccc2n3C)CC1,-3.6,111.5,35.2,9.4,6.8,-7.9
Oc1cc(O)cc(/C=C/c2ccc(O)c(O)c2)c1,108.3*,/,/,/,/,/
O=c1onc2n1-c1cc(Br)ccc1OC2,-1.2,/,/,/,/,/
CCc1ccc(-c2nnn(CCC(=O)OC)n2)cc1,102.7*,92.9,-10.2,3.6,7.4,-7.0
CCOc1ccc(S(=O)(=O)Nc2ccc3c(c2)OCO3)c2cccnc12,53.8*,81.7,-6.5,0.6,-0.3,1.7
Cc1ccc(Nc2nnns2)cc1C,-4.8,77.3,1.9,4.6,6.0,5.0
CS(=O)(=O)n1nc(OC(=O)c2cccc3ccccc23)cc1N,2.6,42.4*,2.6,4.9,9.5,-9.1
Cc1cccc(C)c1NC(=O)C(c1ccccc1)N1CCC2(CC1)OCCO2 (stereo not given),0.1,33.7*,-10.5,-2.3,-1.7,-5.8
O=C(CSc1nc2ccccc2c(=O)[nH]1)N1CCOCC1,-0.1,24.0*,5.9,1.3,7.1,-16.1
O=C1NCCCC2c3cc(O)c4ccccc4c3OC12N1CCCCC1 (stereo not given),94.8*,5.1*,39.9,-2.7,-1.6,46.0
Nc1cc(N)c(OCC(F)(F)F)cc1OCC(F)(F)F,89.2*,84.9,-6.0,0.3,-8.5,11.4
Cc1ccc(Nc2ncc3c(n2)CC(c2ccco2)CC3=O)c(C)c1 (stereo not given),0.9,83.8,27.2,0.4,0.9,78.3*
OC[C@H]1O[C@@H](n2cnc3c(NC4CCCC4)ncnc32)C(O)[C@H]1O (stereo not given in full),2.6,/,/,/,/,/
CC(=O)c1cccc(NC(=O)C2CCCC2)c1,/,101.4,-3.2,/,/,-12.1
O=C(COc1ccccc1)N1CCN(S(=O)(=O)c2cccs2)CC1,/,89.8,-1.6,-4.4,-1.4,61.4*
CCCc1cc(-c2[nH]ncc2-c2ccc3c(c2)OCCCO3)c(O)cc1O,77.8*,85.1,38.1,9.0,5.4,2.1
NC(=O)c1sc2nc(N3CCCCC3)c3c(c2c1N)CCCC3,-4.5,110.8,20.2,42.4*,26.9*,12.5
CSc1ccccc1N=Cc1nc(-c2ccccc2)oc1O,-0.9,/,2.2,2.1,-1.8,-24.3
O=C(Cc1ccccc1)Nc1ccc2oc(-c3cccnc3)nc2c1,-1.8,82.1,2.4,2.7,8.4,-8.5
Cc1cc(C)nc(SC2=CS(=O)(=O)c3ccccc32)n1,-0.7,82.3,2.0,-0.2,-3.1,-1.5
CCCCCCCC/C=C\CCCCCCCC(=O)NCCc1ccc(O)c(O)c1,83.8*,/,/,/,/,/
CN(C)c1ccc(N=Cc2nc(-c3ccccc3)oc2O)cc1,54.1*,75.3,7.7,1.3,0.1,10.8
Cc1cccc(N2CCN(C(=O)c3cn(C)c(=O)c4c3c3ccccc3n4C)CC2)c1C,0.2,102.6,32.6,169.1*,0.9,0.0
O=C(Cc1cccs1)NCC1CCCO1 (stereo not given),-8.5,34.9*,-16.0,-4.1,-5.6,-29.2
O=C1NC(=O)c2cc(NC(=O)C3CCCCC3)ccc21,3.0,94.2,-29.8,18.4*,5.9,3.8
SMILES,Hsp90 inh,SKBR3 24h inh,DUSP1 inh,ROCK2 inh,PKA kinase inh,Cdc25B block
COc1ccc2[nH]c(=O)c3c(c2c1)OC(C)(C)C=C3,3.2,116.2,-10.1,22.8*,15.8,-25.6
Cc1ccc(SCCNC(=O)CN2C(=O)c3ccccc3S2(=O)=O)cc1,/,89.4,14.5,/,-4.1,-6.6
COc1cccc(N2CCN(c3c4c(nc5ncnn35)CCC4)CC2)c1,-1.1,24.5*,2.1,/,12.5,-18.2
O=C(Nc1ccccn1)c1ccc2ccccc2n1,-2.7,/,-1.2,-4.4,-6.5,69.8*
Cc1cccc(NC(=O)CSc2nnc(-c3ccc(S(=O)(=O)N4CCCC4)cc3)o2)c1,3.4,81.2,-36.1,4.0,6.0,4.4
CC(C)CCNC(=O)C1CCN(c2nc3ccccc3o2)CC1,-0.8,/,34.5,-3.1,0.8,70.8*
O=C(CSc1nc2ccccc2c(=O)n1-c1ccc(Cl)cc1)c1ccco1,-4.4,/,19.9,0.5,1.7,2.9
Cc1ccc(Oc2ccccc2)c(NC=O)c1,/,36.0*,3.4,/,10.1,-16.2
C[C@@](Cc1ccc(O)c(O)c1)(NN)C(=O)O,30.9,97.1,6.4,/,/,7.6
CSc1nnc(-c2ccccc2)o1,-3.1,/,-8.6,5.1,-1.3,-5.4
COc1ccc(OC)c(NC(=O)CSc2nnc(Cc3cccn3C)n2CCc2ccccc2)c1,-0.9,/,65.4*,5.4,0.2,-28.6
COc1cc(/C=C(\C#N)C(=O)c2ccc(O)c(O)c2)cc(I)c1O,72.6*,/,/,/,/,/
COc1cc(Nc2c3ccc(Cl)cc3nc3ccc(OC)cc23)c2ncccc2c1,14.2,/,/,/,/,/
Cc1cc2c(c(=O)n1Cc1ccc3c(c1)OCO3)C(c1cccnc1)C(C#N)=C(N)O2 (stereo not given),-2.2,/,2.5,0.2,2.1,-3.1
CCCCn1c(NC(=O)c2ccc(F)cc2)c(C#N)c2nc3ccccc3nc21,40.6,/,?,2.5,6.9,79.4*
CC(=O)[C@]1(O)Cc2c(O)c3c(c(O)c2[C@@H](O[C@H]2C[C@H](N)[C@H](O)[C@H](C)O2)C1)C(=O)c1ccccc1C3=O,155.7*,/,/,/,/,/
CCOC1(OCC)N=C(N)C2(C#N)C(c3ccc(NC(C)=O)cc3)C12C#N (stereo not given),-8.0,89.8,1.0,26.5*,3.8,-0.1
CCCCC#Cc1nc(N)c2ncn([C@@H]3O[C@H](C(=O)NCC)[C@@H](O)[C@H]3O)c2n1,2.3,/,/,/,/,/
Cc1cc(N2C(=O)CCC2=O)n(-c2ccccc2)n1,-2.1,88.9,-4.2,-3.4,-5.1,-12.5
CCN(CC(=O)NCc1ccccn1)S(=O)(=O)c1ccc(Cl)cc1,-5.1,85.7,-1.6,9.1,10.7,-7.3
CCN1CCN(c2ncc(C(=O)Nc3cc(Cl)ccc3OC)c3ccccc23)CC1,-3.6,33.1*,22.8,-3.3,-2.9,-12.3
